# Compound activity from PubChem BioAssay.
# The list is not random: actives were taken first. Their share in the collection is about 3.9%.
# HTT-AS promoter = activates huntingtin-antisense promoter activity | Potency, µM (titrated, usually from 57.5 µM), without a hit: top-dose activity change, positive = activation, most hits filed as activators | actives 0.24% (n = 48,000) | AID 1508624 | HEK293 HTT-AS promoter firefly luciferase reporter, 24 h; response scale: percent change from vehicle, -100% = no light; note: potency is the fitted concentration of half-maximal effect; nearly all actives have a fitted effect of over 55% in size
#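 HEK293 cells carrying firefly luciferase reporters were seeded at 2,500 per well in Opti-MEM and cultured for 24 h. They were then treated with compounds at up to 57.5 uM final for 24 h at 37 degrees C before Dual-Glo luminescence readout.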
# p53null 39C tox = p53 null cell cytotoxicity, nonpermissive temperature | H1299 p53-null (neo) cells, 39C, ATPlite viability, 24 h | Potency, µM (doses to about 46.1 µM), for the others: top-dose activity, negative = cell killing, hits mostly cytotoxic | actives 0.97% (n = 55,000);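 note: potency is the fitted concentration of half-maximal effect; 0% = DMSO only and -100% = full killing by 100 µM tamoxifen; nearly all actives have a fitted effect of over 50% in size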
#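 Luminescent ATP signal reported cell survival after H1299 lines (neo, p53 null; or p53 A138V) received up to 46 uM compound and 24 hr incubation at 39C.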
# DRV1 agonist = activates human resolvin D1 receptor GPR32 | O75388 | CHO-K1 GPR32 beta-arrestin PathHunter luminescence, 90 min; zero percent set by DMSO-only wells | activation, % at 76.9 µM | actives 2.5% (n = 48,000) | AID 1346428;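 active = activation of at least 60% and not above a set upper limit, about 1 call in 100 departs from these limits; inconclusive = activation of 40% to 60%, or above that upper limit; inactive = activation under 40%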; note: 0% is about no effect
# Target sequence (O75388 whole entry, looked up): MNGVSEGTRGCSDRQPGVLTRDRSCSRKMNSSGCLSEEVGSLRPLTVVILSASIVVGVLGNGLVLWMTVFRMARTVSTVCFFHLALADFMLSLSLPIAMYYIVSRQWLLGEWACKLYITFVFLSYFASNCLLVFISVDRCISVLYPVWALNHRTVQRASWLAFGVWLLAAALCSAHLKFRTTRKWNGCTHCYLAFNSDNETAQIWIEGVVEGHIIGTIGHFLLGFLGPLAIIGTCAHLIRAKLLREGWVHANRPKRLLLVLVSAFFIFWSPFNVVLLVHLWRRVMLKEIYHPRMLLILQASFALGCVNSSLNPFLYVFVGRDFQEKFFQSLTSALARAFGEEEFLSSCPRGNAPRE
#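 Step 1: seed CHO-K1 GPR32 beta-arrestin cells, 2,500/well, overnight at 37 °C. Step 2: add compounds, 90 min at 37 °C. Step 3: detection reagent, 1 h ambient, then luminescence.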
# p53null 32C kill = selectivity test: cytotoxicity in p53 null cells, permissive temperature. H1299-neo p53 null cells, ATP luminescence, 24 h, 32C. AID 903. actives 0.62% (n = 55,000). Potency, µM (titrated, usually from 46.1 µM), for the others: at the highest dose activity change, negative = cytotoxicity, actives largely listed as cytotoxic;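 note: potency is the fitted concentration of half-maximal effect; 0% = DMSO only and -100% = full killing by 100 µM tamoxifen; nearly all actives have a fitted effect of over 55% in size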
#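 H1299-neo (p53-null) cells, 600/well, were pre-incubated overnight at 37C, then exposed to compounds at up to 46 uM for 24 hr at 32C. Viability was measured as ATP content by luminescence, and AC50 values came from Hill fits.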
# HTT prom inh = inhibitors of huntingtin promoter activity; Potency, µM (series often up to 57.5 µM), for the others: at the highest dose activity change, negative = inhibition, hits mostly inhibitors; HEK293 HTT promoter firefly luciferase reporter, 24 h; actives 0.93% (n = 48,000); note: potency is the fitted concentration of half-maximal effect; nearly all actives have a fitted effect of over 50% in size
#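 Firefly luciferase signal from promoter-reporter HEK293 cells was scaled between vehicle (0%) and zero RLU (-100%). Compounds were tested at final concentrations of up to 57.5 uM over 24 h at 37 degrees C. PTC124 at 50 uM final served as control inhibitor.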
# An asterisk follows results filed as active; ? = inconclusive; nt = no result given; ! = a repeat was not active; [ ] = another dose, or the depositor's remark. Unless noted, calls come from the whole dose curve; as a rule, active = well fitted curve in the direction sought with a large enough effect; inconclusive = small, poorly fitted or top-dose-only effect, or another doubt; inactive = no such curve, though single readings can be large; an effect the other way counts as inactive or inconclusive.
SMILES,HTT-AS promoter,p53null 39C tox,DRV1 agonist,p53null 32C kill,HTT prom inh
Cc1cnc(Nc2ccc(CN3CCOCC3)cc2)nc1Nc1cccc(S(=O)(=O)NC(C)(C)C)c1,-45.4%,nt,nt,nt,-22.2%
CCCn1ccc2c(OCC(=O)Nc3ccc(F)cc3F)cccc2c1=O,-21.0%,-13.7%,?,10.5%,-25.1%
Cc1ccc(NC(=O)Cn2nc(C(F)(F)F)c3c2CCCC3)cc1,-22.9%,-17.2%,77.1*,-12.2%,?
CCOC(=O)c1ccc(N2C(=O)c3n[nH]c(C)c3C2c2cccc(Br)c2)cc1 (configuration not stated),-68.7%,?,-23.2,17.5%,?
CCOC(=O)c1c(Nc2ccc(O)cc2)nnc(-c2ccccc2)c1-c1ccccc1,-18.9%,12.6%,65.9*,-3.9%,-17.5%
CCOC(=O)C1CCCN(C(=O)Cn2c(=O)cc(C)c3c(C)nn(C)c32)C1 (configuration not stated),-24.8%,-6.6%,81.0*,-3.8%,?
CCOC(=O)c1ccccc1NC(=O)COC(=O)CC(C)(C)CC1=NS(=O)(=O)c2ccccc2N1,-52.9%,-5.4%,84.4*,19.3%,?
Oc1c(C(c2ccccc2Cl)N2CCN(Cc3ccccc3)CC2)sc2nc(-c3ccco3)nn12 (configuration not stated),-11.2%,5.7%,94.3*,18.8%,-10.3%
COc1ccc(/C=N/Nc2nncc3ccccc23)cc1,nt,nt,nt,4.47µM*,nt
CN(C)[C@@H]1C(=O)C(C(N)=O)=C(O)[C@@]2(O)C(=O)C3=C(O)c4c(O)cccc4C[C@H]3C[C@@H]12,-27.9%,nt,16.0,nt,?
Cc1ccc(C)n1-c1ccccc1N,nt,?,nt,12.6µM*,nt
O=C(c1ccc(F)cc1)C1CCN(CCn2c(=O)[nH]c3ccccc3c2=O)CC1,-8.0%,nt,82.3*!,nt,-3.3%
CCOc1ccc(CNCc2c(C(=O)O)n(Cc3ccc(C)cc3)c3cc(C)ccc23)cc1,-42.1%,?,64.3*,47.5%,?
O=C1c2[nH]nc(-c3ccc(Br)cc3)c2C(c2cccc(O)c2)N1c1ccc(Cl)cc1 (configuration not stated),-68.6%,?,95.7*,?,?
CC(=O)N1CCCc2cc(S(=O)(=O)N(CCN(C)C)Cc3ccccc3)ccc21,-6.8%,10µM*,-6.4,-10.0%,-15.7%
Cn1c(=O)c(Oc2ccc(F)cc2F)cc2cnc(NC3CCOCC3)nc21,-16.6%,nt,nt,nt,-5.4%
CC(C)(C)c1ccc(/C=C/C(=O)Nc2ccc(S(N)(=O)=O)cc2)cc1,-40.6%,?,94.2*,25.1µM*,?
CCCCn1c(NCc2cc(Br)ccc2O)nc2ccccc21,-40.9%,?,?,1.6%,?
C[C@H](NC(=O)[C@@H](O)c1cc(F)cc(F)c1)C(=O)N[C@@H]1C(=O)N(C)c2ccccc2-c2ccccc21,-5.8%,nt,nt,nt,-2.8%
N#Cc1cc(NC(=O)Nc2nnc(-c3ccncc3)s2)ccc1-c1cn[nH]c1,-9.5%,nt,nt,nt,?
O=C1CC(c2ccc(Cl)cc2)CC(=O)N1,-3.6%,nt,-3.0,nt,11.4%
Cc1cccc(N2CCN(C(=O)c3c(C)oc4ncnc(N5CCCCC5)c34)CC2)c1C,-24.4%,19.6%,85.1*,18.4%,?
CCN1CCN(c2cc(C)c3cc(NC(=O)/C=C/c4cccc(Cl)c4)ccc3n2)CC1,-59.8%,15.8µM*,21.7,?,?
CC1=C(CO)C(=O)O[C@@H]([C@@H](C)[C@H]2CC[C@H]3[C@@H]4C[C@H]5O[C@]56[C@@H](O)C=CC(=O)[C@]6(C)[C@@H]4CC[C@]23C)C1,-94.8%,nt,nt,nt,?
CCOc1ccc(CNC(=O)C2CCCN(c3nn4cc(-c5ccc(F)cc5)nc4s3)C2)cc1 (configuration not stated),-62.3%,0.2%,6.1,-1.5%,?
SMILES,HTT-AS promoter,p53null 39C tox,DRV1 agonist,p53null 32C kill,HTT prom inh
COc1cccc(NCc2cccn2-c2nnc(N3CCC(C)CC3)s2)c1,-60.6%,-1.9%,-2.8,-2.9%,10µM*
CCOc1ccc(Nc2nc(-c3c(C)nc4ccccn34)cs2)cc1,-37.2%,nt,nt,nt,-26.6%
CC(=O)NCCC(=O)N[C@@H](CCC(N)=O)C(=O)N[C@@H](CO)C(=O)N[C@@H](CCC(N)=O)C(=O)N[C@@H](CCC(N)=O)C(=O)N[C@H](C(=O)N[C@@H](Cc1ccccc1)C(=O)N[C@]1(C)CCCCCCC=CCCC[C@@](C)(C(=O)N[C@@H](CCC(N)=O)C(=O)N[C@@H](CC(N)=O)C(N)=O)NC(=O)[C@H](CC(C)C)NC(=O)[C@H](CC(C)C)NC(=O)[C@@H](CCCNC(=N)N)NC(=O)[C@H](Cc2c[nH]c3ccccc23)NC(=O)[C@H](CC(C)C)NC(=O)[C@H](CC(N)=O)NC1=O)[C@H](C)O,-1.8%,nt,nt,nt,-19.2%
COc1ccccc1CNC(=O)CCc1c(C)nc2cc(-c3ccc(Cl)cc3)nn2c1C,-69.4%,-17.5%,0.0,4.1%,3.98µM*
O=C(NCCc1csc(-c2ccc(F)cc2)n1)c1c(F)cccc1Cl,-22.4%,0.8%,45.4,3.3%,?
Cc1cc(=O)n(CC(=O)N2CCN(c3ccc(F)cc3)CC2)c2c1c(C)nn2C,-43.3%,-4.2%,71.0*,-4.2%,?
O=S(=O)(c1ccc(Cl)cc1)N1CCC(c2ccncc2)CC1,-7.6%,8.6%,-3.7,-2.0%,-7.5%
CC1CCN(c2nc3ccc(C(=O)NCCc4ccc(S(N)(=O)=O)cc4)cc3s2)CC1,?,-9.3%,-8.2,1.8%,0.398µM*
O=C(CSc1cn(CCNC(=O)c2ccccc2F)c2ccccc12)Nc1ccc(F)cc1,-16.8%,nt,91.1*,nt,-19.2%
CCN(CC)CCOc1ccc(Br)cc1,nt,-5.5%,nt,-5.7%,nt
COc1ccccc1-c1cc2nc(C)c(CCC(=O)NCCc3ccc(SC)cc3)c(C)n2n1,-74.0%,11.2%,-15.5,2.7%,20µM*
COc1cccc(/C=C/C(=O)Nc2ccc3nc(N4CCN(C)CC4)cc(C)c3c2)c1OC,-16.7%,20µM*,-11.5,?,-23.0%
COc1ccc(-c2n[nH]c3c2C(c2ccc(Cl)cc2Cl)NC3=O)cc1 (configuration not stated),-40.9%,28.3%,87.0*,9.4%,?
CCCN1CCN(CCCNC(=O)c2c(C)nn(-c3ccc(F)cc3)c2-n2cccc2)CC1,-0.2%,-2.7%,2.6,8.9%,-27.7%
